According to PubChem BioAssay (NCI):
This is part of a sample that, as a whole, favours compounds with a hit. Of some 79,000 tested, about 15% had one in any assay. Activity calls are given as the source filed them. No stated cut-off is given here; in the data, active means growth inhibition above about 70%; inactive means the rest.

What was measured:
[1] = NCI Yeast Anticancer Drug Screen. Data for the rad50 strain (AID 155);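 further: 0% = growth of vehicle-only cultures of the same strain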; conditions: S. cerevisiae rad50 strain growth inhibition; at 50.0 µM; stronger effect = higher value
Outline: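 DNA repair mutant yeast, compound exposure, growth read-out; inhibition is taken relative to vehicle.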

[2] = NCI Yeast Anticancer Drug Screen. Data for the mec2-1 strain (AID 157); conditions: S. cerevisiae mec2-1 strain, at 50.0 µM, stronger effect = higher value
Outline: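 Using mec2-1 yeast: add compound, measure growth, express inhibition versus vehicle-treated cultures.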

[3] = NCI Yeast Anticancer Drug Screen. Data for the sgs1 mgt1 strain (AID 161);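 further: 0% = growth of cultures given vehicle only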; conditions: S. cerevisiae sgs1 mgt1 strain, at 50.0 µM, stronger effect = higher value
Outline: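 Percent growth inhibition was derived by comparing compound-exposed mutant yeast with vehicle-exposed cultures. The strain carries alterations in DNA damage repair.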

[4] = NCI Yeast Anticancer Drug Screen. Data for the cln2 rad14 strain (AID 165);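 further: 0% = growth equal to vehicle treated cultures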; conditions: S. cerevisiae cln2 rad14 strain, at 50.0 µM, stronger effect = higher value
Outline: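 Yeast strain cln2 rad14, bearing defects in cell cycle control and DNA repair, serves as the test system; values reflect growth inhibition compared with vehicle.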

[5] = NCI Yeast Anticancer Drug Screen. Data for the bub3 strain (AID 167); conditions: S. cerevisiae bub3 mutant strain, at 50.0 µM, stronger effect = higher value
Outline: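 In this screen, a yeast mutant lacking normal mitotic checkpoint function is challenged with compound. Relative growth versus vehicle gives the inhibition value.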

[6] = NCI Yeast Anticancer Drug Screen. Data for the mlh1 rad18 strain (AID 175); conditions: S. cerevisiae mlh1 rad18 strain growth inhibition; at 50.0 µM; stronger effect = higher value
Outline: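 Steps: expose repair-defective yeast to compound; measure growth; express inhibition against vehicle-treated controls.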

Measured: growth inhibition

C=C(C)Cn1cnc2c1c(=O)n(C)c(=O)n2C
inactive: [1] -0.15% | [2] -9.6% | [3] -14.4% | [4] -37.6% | [5] -14.1% | [6] -5.6%

Cc1cc2c(-c3ccc(Cl)cc3)oc(-c3ccc(Cl)cc3)c2cc1C
inactive: [1] -7.35% | [2] 15.8% | [3] -6.35% | [4] 2.85% | [5] -15.4% | [6] -9.5%

O=[N+]([O-])c1ccc(/C(=N/Nc2ccccc2)c2ccc(Cl)cc2)cc1
inactive: [1] 13.2% | [2] 2.1% | [3] 1.65% | [4] -14.1% | [5] 9.8% | [6] 4.1%

C/C(=C\O[Si](C)(C)C)c1ccccc1
inactive: [1] 37.6% | [2] 23.9% | [3] 12.4% | [4] 7.6% | [5] -11.2% | [6] 41.1%

Cn1c(-c2ccccc2)nc(-c2ccccc2)[n+]1[O-]
inactive: [1] 8.75% | [2] -0.55% | [3] 1.85% | [4] 9.8% | [5] 0.6% | [6] 28.6%

CC(=O)Nc1ccc2ccccc2c1
inactive: [1] 7.15% | [2] 5.4% | [3] 0.3% | [4] -25.1% | [5] -4.1% | [6] 1.4%

CCCCCCCCCc1ccc(OC(=O)CCC)cc1
inactive: [1] 2.4% | [2] -22.6% | [3] -15.1% | [4] -50% | [5] -2.95% | [6] 20.7%

CC(C)c1ccc2c(c1)C=C1OC(=O)[C@]3(C)CCC[C@@]2(C)C13 (stereo partly specified)
inactive: [1] 35.1% | [2] 21.9% | [3] 54.2% | [4] 40% | [5] 26.4% | [6] 17.1%

COc1ccc(OC)c(C(c2cc(OC)ccc2OC)C(Cl)(Cl)Cl)c1
inactive: [1] 0.45% | [2] -13.2% | [3] -5.3% | [4] -6.45% | [5] -6% | [6] 14.6%

COc1cc(C(=O)C/C(CCC(=O)Nc2ccccc2[N+](=O)[O-])=N\NC(=O)C(N)=O)ccc1O
inactive: [1] -20.5% | [2] 9.8% | [3] -47.4% | [4] 5.9% | [5] -16.2% | [6] -24.4%

O=c1ccc2ccc(-c3cnc(O)[nH]c3=O)oc-2c1
inactive: [1] 25.6% | [2] 2.05% | [3] 5.35% | [4] 1.4% | [5] 2.25% | [6] 10.3%

COc1cc2[nH]c3c(c2cc1OC)CCN[C@]31CC[C@]2(CC3c4c(cc(OC)c(O)c42)CCN3C)C[C@H]1OC (stereo partly specified)
inactive: [1] 10.8% | [2] -6% | [3] -16.4% | [4] -2.9% | [5] 7.95% | [6] 7.35%

CN(CCO)c1nc(N)cc(=O)[nH]1
inactive: [1] -17.7% | [2] 12.5% | [3] -10.9% | [4] 4.5% | [5] -10.9% | [6] -8.45%

O=S(=O)(O/C(=C(\OS(=O)(=O)C(F)(F)F)c1ccccc1)c1ccccc1)C(F)(F)F
inactive: [1] 6.9% | [2] -20.2% | [3] -21.1% | [4] -4.8% | [5] -2.65% | [6] 10%

COc1cc2c(cc1OC)[C@H]1Cc3cc(OC)c(OC)cc3[C@@H](C2)N1C(C)=O
inactive: [1] -2.1% | [2] -11.2% | [3] -16.6% | [4] 22.6% | [5] 20.9% | [6] -3.6%

COc1ccc(CC#N)c(OCc2ccccc2)c1
inactive: [1] 2.35% | [2] 8.3% | [3] -10.2% | [4] 3.55% | [5] 1.8% | [6] -17.5%

O=C1C=C(NCC(c2ccccc2)c2ccccc2)C(=O)c2ncccc21
inactive: [1] 33.2% | [2] 24.8% | [3] 43% | [4] 34.9% | [5] 40.9%
active: [6] 77.8%

CC1(C)C2CCC(OC(=O)c3ccc([N+](=O)[O-])cc3)C1C2 (stereo unspecified)
inactive: [1] 7.25% | [2] -5.15% | [3] 3.5% | [4] -8.1% | [5] 9.95% | [6] -20.8%

O=c1c[n+]([O-])c2ccccc2n1O
inactive: [1] 10.8% | [2] -3.75% | [3] 3.75% | [4] -27.1% | [5] -5.7% | [6] 11.8%

COc1ccc(/C=N/NC(=O)NCCNCCO)cc1
inactive: [1] -16.6% | [2] -31.8% | [3] -32.8% | [4] -13.7% | [5] -39.5% | [6] -17.2%

CC(=O)Oc1ccc2ccccc2c1CN(C(C)=O)c1ccc(C)cc1
inactive: [1] -7.45% | [2] -22.7% | [3] -10.1% | [4] -19.4% | [5] 1.7% | [6] -28.4%

ClCC1COC(CCc2ccccc2)O1 (stereo unspecified)
inactive: [1] 18.4% | [2] -3.5% | [3] -10.9% | [4] 64.2% | [5] 3.1% | [6] 7.7%

CC(C)OCC(O)CNCCN (stereo unspecified)
inactive: [1] -30.8% | [2] -20.9% | [3] -7.9% | [4] -2.5% | [5] -21% | [6] -0.75%

C[Si](C)(C)Nc1ncnc2c1ncn2[Si](C)(C)C
inactive: [1] 14.6% | [2] 4.85% | [3] 21.6% | [4] -9.3% | [5] 2.85% | [6] 7.05%

CCCC(=O)N[C@H]1C2C3CC4C5CC(C42)C1(C)C53 (stereo partly specified)
inactive: [1] -5.3% | [2] -17.4% | [3] 3.8% | [4] 10.3% | [5] 7.25% | [6] -17.2%

Cc1ccc(NC(=O)CC#N)c(C)c1
inactive: [1] -11.8% | [2] -10.2% | [3] -17.9% | [4] -40.9% | [5] -0.7% | [6] 4%

CCOC(=O)c1ccc(NC(=S)Nc2ccccc2S)cc1
inactive: [1] 16.4% | [2] 16.4% | [3] 22.9% | [4] 9.35% | [5] 10.1% | [6] 11.9%

CC(C)c1cccc(C(C)C)c1NC(=O)C(=O)C(C(=O)c1ccccc1-c1ccccc1)C1OC(=O)c2ccccc21 (stereo unspecified)
inactive: [1] 8.2% | [2] 3.8% | [3] 19.6% | [4] -49.2% | [5] -3.05% | [6] 8%

Cc1cc(C)c2c(=O)cc(-c3cccc(Cl)c3)[nH]c2n1
inactive: [1] 15.6% | [2] -12.4% | [3] -25% | [4] -23.8% | [5] -50.7% | [6] -65.7%

N#Cc1c2nc3ccccc3nc2n2ccc3ccccc3c12
inactive: [1] -50% | [2] -61% | [3] -83.3% | [4] -13.1% | [5] -42.5% | [6] -71.7%

CCC1Cc2ccccc2OC1=O (stereo unspecified)
inactive: [1] 10.9% | [2] -3.6% | [3] -1.95% | [4] -7.7% | [5] 7.9% | [6] 1.55%

CCN(CC)CCCNc1[nH]ncc2c(C)c3nc4ccccc4c3cc12
inactive: [1] 14.1% | [2] -10.2% | [3] 14.7% | [4] 10.1% | [5] 9.4% | [6] -4.05%

FC(F)(F)c1ccc(C2ON=C(c3ccccc3)N2C23CC4CC(CC(C4)C2)C3)cc1 (stereo unspecified)
inactive: [1] 17.1% | [2] 4.1% | [3] 25.1% | [4] -0.4% | [5] -7.5% | [6] 1.25%

O=c1nc(NO)cnn1C1OC(CO)C(O)C1O (stereo unspecified)
inactive: [1] 13.7% | [2] -0.2% | [3] 16.4% | [4] -26.4% | [5] -11.8% | [6] 11.7%

N/C(=N\O)c1ccccc1
inactive: [1] 27.1% | [2] 0.6% | [3] 13.7% | [4] 15.3% | [5] 4.35% | [6] 23.1%

CC1OC(OC2C(OC(=O)[C@@H]3CC(C)(C)C[C@H]4C5=CC[C@@H]6[C@@]7(C)C[C@H](O)[C@H](OC8OC(CO)C(O)C(O)C8O)[C@@](C)(CO)[C@@H]7[C@H](O)C[C@@]6(C)[C@]5(C)CC[C@@]34C)OCC(O)C2O)C(O)C(O)C1O (stereo partly specified)
inactive: [1] -22.4% | [2] -20.7% | [3] -18.1% | [4] -14.2% | [5] -1.8% | [6] -64.4%

CN(C=O)/C=C/c1cc(O)ccc1O
inactive: [1] -0.95% | [2] -0.8% | [3] -1.6% | [4] -4.1% | [5] 7.7% | [6] 5.4%

O=C(/C=C/C(=O)c1ccc(O)cc1)Oc1ccccc1
inactive: [1] 33.1% | [2] -3.75% | [3] 1.1% | [4] -15.3% | [5] 12.9% | [6] 18.1%

CC(C)CCCC(C)C1CCC2C3=CCC4CC(=O)CCC4(C)C3CCC21C (stereo unspecified)
inactive: [1] 30.9% | [2] -10.9% | [3] 4.65% | [4] 4.35% | [5] -1.2% | [6] 4.5%

CCCCCCCCCCCCSCC(=O)O
inactive: [1] -16.8% | [2] 10.8% | [3] 14.2% | [4] -82.8% | [5] 39% | [6] -25.8%

C=C(C)C(=O)OCCN(CC)CC
inactive: [1] 33.9% | [2] -4.15% | [3] 17.7% | [4] 23.6% | [5] 11.4% | [6] 23.5%
